In PubChem BioAssay (NCATS):
Inconclusive results are not listed. The source made the active and inactive calls. Unless noted, calls follow the shape of the full dose curve.

How the values were obtained:
[1] = molecular target: Glucocorticoid receptor (Homo sapiens) (UniProt P04150); test: qHTS assay for small molecule agonists of glucocorticoid receptor signaling (AID 588532; active = well fitted curve in the direction sought with a large enough effect in the signal ratio, with a control signal flat; the % refers to the signal ratio;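 also: 100% = dexamethasone at 0.1 µM and 0% = DMSO only wells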); conditions: HeLa MMTV-bla, beta-lactamase ratio, agonist, 18 h; activation: stronger effect = higher value, percent of dexamethasone control, DMSO zero
Summary of the method: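 Using MMTV-bla HeLa cells in medium with 1% stripped FBS and 25 mM HEPES, compounds were titrated and incubated overnight-length (18 h). Beta-lactamase cleavage of CCF4 was quantified by dual-emission fluorescence.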

[2] = molecular target: Glucocorticoid receptor (Homo sapiens) (UniProt P04150); test: qHTS assay for small molecule antagonists of glucocorticoid receptor signaling (AID 588533; active = well fitted inhibition curve with a large enough effect in the signal ratio, with a control signal flat, not every such curve was filed as active; the % refers to the signal ratio;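 also: cells stimulated with 2 nM dexamethasone as agonist; % is scaled to controls: 0 for no effect and ±100 for the full control effect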)
Summary of the method: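 Antagonist-mode qHTS: compound titrations added to GRE-bla HeLa cells, then dexamethasone 2 nM final; 18 h, 37 C. CCF4 FRET fluorescence normalized to dexamethasone and DMSO; IC50 from Hill fit.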

[3] = molecular target: Peroxisome proliferator-activated receptor delta (Homo sapiens) (UniProt Q03181); test: qHTS assay for small molecule agonists of peroxisome proliferator-activated receptor delta signaling (AID 588534);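 also: 0% = DMSO basal wells and 100% = positive control agonist at 10 µM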
Summary of the method: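 Agonist-mode beta-lactamase reporter readout (CCF4 dye, 2 h at RT) after 18 h at 37 °C exposure to a titration; Hill-equation fitting gave EC50 and maximal response.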

[4] = qHTS assay for small molecule antagonists of peroxisome proliferator-activated receptor delta signaling (AID 588535; active = well fitted inhibition curve with a large enough effect in the signal ratio, with a control signal flat, not every such curve was filed as active; the % refers to the signal ratio;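 as to max response: cells co-treated with a PPAR-delta agonist as stimulator during compound exposure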); conditions: HEK293T PPARd-UAS-bla, beta-lactamase FRET ratio, 18 h; 460 nm channel
Summary of the method: (§1)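 Titrations were run on PPAR-delta-UAS-bla HEK293T cells in charcoal/dextran-stripped serum, incubated 18 h at 37 C. CCF4 fluorescence (460/530 nm) after 2 h RT; Hill equation yields IC50 and maximal response.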

[5] = molecular target: Peroxisome proliferator-activated receptor delta (Homo sapiens) (UniProt Q03181); test: as above
Summary of the method: as §1

[6] = molecular target: Peroxisome proliferator-activated receptor gamma (Homo sapiens) (UniProt P37231); test: qHTS assay for small molecule antagonists of peroxisome proliferator-activated receptor gamma signaling (AID 588537; active = well fitted inhibition curve with a large enough effect in the signal ratio, with a control signal flat, not every such curve was filed as active; the % refers to the signal ratio;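 also: reporter cells co-stimulated with 50 nM rosiglitazone agonist during compound treatment; % of control where 0% means no effect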)
Summary of the method: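 Antagonist-mode β-lactamase reporter screen run as a titration series. HEK293 PPARγ-UAS-bla cells are stimulated with rosiglitazone (50 nM final) for 16 h, then CCF4 is read at 460/530 nm. Data are scaled between DMSO and rosiglitazone and fitted to the Hill equation.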

[7] = molecular target: Vitamin D3 receptor (Homo sapiens) (UniProt P11473); test: qHTS assay for small molecule antagonists of vitamin D receptor signaling (AID 588541);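 also: receptor activated by calcitriol during compound treatment; series mostly up to about 77 µM; % is scaled to controls: 0 for no effect and ±100 for the full control effect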
Summary of the method: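 Antagonist-mode beta-lactamase reporter assay: HEK293T VDR-UAS-bla cells were exposed to titrated compound alongside 1-alpha,25-dihydroxyvitamin D3 at 3 nM final for 16 h. Values were normalized to the 50 nM agonist control and DMSO basal, with IC50 and efficacy from Hill equation fits.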

[8] = molecular target: Vitamin D3 receptor (Homo sapiens) (UniProt P11473); test: qHTS assay for small molecule agonists of vitamin D receptor signaling (AID 588543);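 also: 0% = DMSO basal and 100% = reference agonist control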
Summary of the method: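 β-lactamase reporter, VDR-UAS-bla HEK293T, agonist mode. Cells plated 5 h at 37 °C, compound titration 16 h at 37 °C, CCF4 dye 2 h RT, ratio 460/530 nm. Hill fit → EC50, efficacy vs 50 nM 1α,25-(OH)2D3.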

[9] = qHTS assay for small molecule agonists of retinoid X receptor alpha signaling (AID 588544); conditions: HEK293T RXRa-UAS-bla, beta-lactamase reporter, 18 h; 530 nm emission;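 as to activation: 0% = DMSO basal wells and 100% = reference agonist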
[10] = molecular target: Retinoic acid receptor RXR-alpha (Homo sapiens) (UniProt P19793); test: as above
[11] = qHTS assay for small molecule antagonists of retinoid X receptor alpha signaling (AID 588546; active = well fitted inhibition curve with a large enough effect in the signal ratio, with a control signal flat, not every such curve was filed as active; the % refers to the signal ratio;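 also: cells stimulated with 9-cis-retinoic acid as agonist; % is scaled to controls: 0 for no effect and ±100 for the full control effect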); conditions: HEK293T RXRa-UAS-bla, beta-lactamase ratio, antagonist mode; measured here: W530 green channel, cytotoxicity proxy
Summary of the method: (§2)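 Beta-lactamase reporter inhibition, read as CCF4 fluorescence ratio (ex 405, em 460/530 nm) after 2 h at RT. HEK293T UAS-bla cells, 2500/well, were stimulated with 9-cis-RA at 500 or 100 nM final alongside test compound for 18 h at 37 C.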

[12] = molecular target: Retinoic acid receptor RXR-alpha (Homo sapiens) (UniProt P19793); test: as above; conditions: HEK293T RXRa-UAS-bla, beta-lactamase ratio, antagonist mode
Summary of the method: as §2

[13] = molecular target: Thyroid hormone receptor beta (Homo sapiens) (UniProt P10828); test: qHTS assay for small molecule antagonists of thyroid hormone receptor beta signaling (AID 588547; active = well fitted inhibition curve with a large enough effect in the signal ratio, with a control signal flat, not every such curve was filed as active; the % refers to the signal ratio;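 also: cells stimulated with 0.4 nM T3 agonist during compound exposure; series mostly up to about 77 µM; % is scaled to controls: 0 for no effect and ±100 for the full control effect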); conditions: TR-UAS-bla HEK293, beta-lactamase ratio, antagonist mode, 18 h
Summary of the method: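 Inhibition of T3-driven (0.4nM final) beta-lactamase reporter activity was measured over 0.59 nM to 92 uM compound after 18 h at 37 C. The cells were GripTite HEK293 TR-UAS-bla in charcoal/dextran-stripped serum, with CCF4 ratio read-out and IC50 from Hill fits.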

[14] = qHTS assay for small molecule activators of the p53 signaling pathway (AID 651743; active = well fitted activation curve with a large enough effect in the signal ratio, not every such curve was filed as active; the % refers to the signal ratio; also: series mostly up to about 92 µM; % of control where 0% means no effect); conditions: HCT-116 p53RE-bla, beta-lactamase FRET ratio, 16 h; activation: stronger effect = higher value
Summary of the method: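 After 16 hours compound treatment at 37 C, HCT-116 cells stably expressing p53RE-driven beta-lactamase were loaded with LiveBLAzer B/G FRET substrate for 2 hours at room temperature. Fluorescence intensity served as the p53 activation read-out.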

[15] = qHTS assay for small molecule activators of the nuclear factor-kappa B (NF-kB) signaling pathway (AID 651749; active = well fitted activation curve with a large enough effect in the signal ratio; the % refers to the signal ratio; also: series mostly up to about 77 µM; % of control where 0% means no effect); conditions: NF-kB-bla ME-180 cells, beta-lactamase FRET ratio, 16 h; activation: stronger effect = higher value
Summary of the method: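 Activation measured after 16 hr compound treatment at 37C, 5% CO2, of 2,000 ME-180 cells/well stably expressing an NF-kB response element–driven beta-lactamase reporter, via FRET-disruption fluorescence.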

[16] = qHTS assay for environmental chemicals that activate the Aryl hydrocarbon Receptor (AhR) signaling pathway (AID 651777; active = well fitted curve in the direction sought with a large enough effect; an effect the other way counts as inactive or inconclusive; also: nearly all actives have a fitted effect of over 15% in size; also: potency is read from the fitted curve at half-maximal effect; as to activation: % of control where 0% means no effect); conditions: 1A2-DRE human hepatoma cells, luciferase, 24 h; activation: stronger effect = higher value
Summary of the method: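 AhR activation is scored as a rise in luciferase from a stable DRE–CYP1A2 promoter construct in human hepatoma cells. Treatment lasts 24 hr at 37 C; detection uses One-Glo after 30 min at room temperature.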

[17] = molecular target: Peroxisome proliferator-activated receptor alpha (Homo sapiens) (UniProt Q07869); test: qHTS assay for small molecule agonists of the peroxisome proliferator-activated receptor alpha (PPARalpha) signaling pathway (AID 651778; active = well fitted curve in the direction sought with a large enough effect; an effect the other way counts as inactive or inconclusive; also: % of control where 0% means no effect); conditions: PathHunter PPARalpha complementation, chemiluminescence, 6 h; max response: stronger effect = higher value
Summary of the method: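 Chemiluminescence from complemented enzyme reported PPARalpha activation in cells after 6 hr of compound treatment at 37 C. The detection reagent was incubated for 60 min at room temperature, and compounds were scored as agonists.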

[18] = qHTS assay for small molecule agonists of the antioxidant response element (ARE) signaling pathway measured by Nrf2-dependant transcriptional activity (AID 720636; active = well fitted curve in the direction sought with a large enough effect in the repeat runs; an effect the other way counts as inactive or inconclusive; also: potency is read from the fitted curve at half-maximal effect;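 as to activation: HepG2 cells with an ARE-driven luciferase reporter; % of control where 0% means no effect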)
Summary of the method: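 First, ARE-luc HepG2 cells attached for 6 hr at 37 C in 1% dialyzed FBS medium. Next, compound or DMSO was added and incubated 16 hr. Finally, ONE-Glo reagent was added and luminescence measured after 30 min.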

[19] = qHTS assay for small molecule agonists of the antioxidant response element (ARE) signaling pathway measured by Nrf2-dependant transcriptional activity - cell viability counter screen (AID 720653; active = well fitted curve in the direction sought with a large enough effect in the repeat runs; an effect the other way counts as inactive or inconclusive; also: % is scaled to controls: 0 for no effect and ±100 for the full control effect); conditions: ARE-bla HepG2 viability, CellTiter-Glo ATP luminescence, 16 h; max response: stronger effect = lower value
Summary of the method: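 Cytotoxicity counter screen: intracellular ATP quantified by CellTiter-Glo luminescence in the same ARE-bla HepG2 plates, after 16 h compound exposure and a 2 h beta-lactamase substrate step.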

[20] = qHTS assay for cell viability of HEK293 cells (AID 743288; active = well fitted curve in the direction sought with a large enough effect; an effect the other way counts as inactive or inconclusive; also: % is scaled to controls: 0 for no effect and ±100 for the full control effect; nearly all actives have a fitted effect of over 50% in size); conditions: ATP luminescence (CellTiter-Glo), 18 h; max response: stronger effect = lower value
Summary of the method: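 ATP luminescence (CellTiter-Glo) reports metabolically competent cell number after parental HEK293 cells, 2,000/well, were treated with DMSO-dissolved compounds for 18 h at 37 C; reagent incubation 30 min, room temperature.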

[21] = molecular target: Nuclear receptor subfamily 1 group I member 2 (Rattus norvegicus) (UniProt Q9R1A7); test: qHTS assay for small molecule activators of the rat pregnane X receptor (rPXR) signaling pathway (AID 651751; call rule not given here; also: 0% is about no effect); conditions: rPXR reporter cells, luciferase (One-Glo), 24 h
[22] = qHTS assay for small molecule activators of the human pregnane X receptor (PXR) signaling pathway (AID 720659; call rule not given here; also: 0% is about no effect)
[23] = molecular target: Thyroid hormone receptor beta (Homo sapiens) (UniProt P10828); test: qHTS assay for small molecule agonists of thyroid hormone receptor beta signaling (AID 588545);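 also: 0% = DMSO only and 100% = 10 nM T3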
Summary of the method: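 Beta-lactamase reporter activity under TR response element control is measured in HEK 293 cells after 18 hrs compound exposure. Signal is ratiometric CCF4 fluorescence, 460/530 nm.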

[24] = molecular target: Peroxisome proliferator-activated receptor gamma (Homo sapiens) (UniProt P37231); test: qHTS assay for small molecule agonists of peroxisome proliferator-activated receptor gamma signaling (AID 588536; active = well fitted curve in the direction sought with a large enough effect in the signal ratio, with a control signal flat, not every such curve was filed as active; the % refers to the signal ratio;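 also: 0% = DMSO basal wells and 100% = rosiglitazone at 2 µM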)
Summary of the method: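 Compound treatment: 16 h, 37 C, HEK293 GeneBLAzer cells. Detection: CCF4, 2 h RT. Values: Hill-fit EC50, efficacy as % of 2 uM rosiglitazone.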

[25] = qHTS assay for cell viability of the p53RE-bla HCT-116 cell line (AID 743292; active = well fitted curve in the direction sought with a large enough effect; an effect the other way counts as inactive or inconclusive; also: nearly all actives have a fitted effect of over 55% in size; also: potency is read from the fitted curve at half-maximal effect)
Summary of the method: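 Quantitative high-throughput format: compounds in DMSO were pinned onto p53RE-bla HCT-116 cells (4,000/well) and incubated 16 h at 37 C. Total intracellular ATP, read by CellTiter-Glo luminescence, reflects viable cell number.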

[26] = qHTS assay for small molecule agonists of the antioxidant response element (ARE) signaling pathway (AID 651741; active = well fitted activation curve with a large enough effect in the signal ratio; the % refers to the signal ratio; also: potency is read from the fitted curve at half-maximal effect)
Summary of the method: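 Beta-lactamase reporter under ARE control in HepG2 cells, 2,000 per well, was induced by 16 h compound treatment at 37 C. Read-out was fluorescence from LiveBLAzer B/G FRET substrate after 2 h at room temperature.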

Sequence of Thyroid hormone receptor beta (Homo sapiens) (P10828 whole entry, looked up): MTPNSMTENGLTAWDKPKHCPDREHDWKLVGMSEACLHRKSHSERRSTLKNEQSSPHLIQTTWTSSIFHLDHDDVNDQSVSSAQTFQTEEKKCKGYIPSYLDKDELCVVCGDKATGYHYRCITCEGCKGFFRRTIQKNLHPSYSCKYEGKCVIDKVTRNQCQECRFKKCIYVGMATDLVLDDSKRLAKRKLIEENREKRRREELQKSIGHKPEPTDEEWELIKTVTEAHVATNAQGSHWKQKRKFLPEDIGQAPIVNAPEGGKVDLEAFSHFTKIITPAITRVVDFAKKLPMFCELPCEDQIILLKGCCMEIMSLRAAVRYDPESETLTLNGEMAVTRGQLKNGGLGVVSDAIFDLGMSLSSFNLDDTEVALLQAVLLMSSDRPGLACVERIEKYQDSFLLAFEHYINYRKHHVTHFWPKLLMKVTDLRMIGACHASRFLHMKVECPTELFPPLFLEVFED
Sequence of Glucocorticoid receptor (Homo sapiens) (P04150 whole entry, looked up): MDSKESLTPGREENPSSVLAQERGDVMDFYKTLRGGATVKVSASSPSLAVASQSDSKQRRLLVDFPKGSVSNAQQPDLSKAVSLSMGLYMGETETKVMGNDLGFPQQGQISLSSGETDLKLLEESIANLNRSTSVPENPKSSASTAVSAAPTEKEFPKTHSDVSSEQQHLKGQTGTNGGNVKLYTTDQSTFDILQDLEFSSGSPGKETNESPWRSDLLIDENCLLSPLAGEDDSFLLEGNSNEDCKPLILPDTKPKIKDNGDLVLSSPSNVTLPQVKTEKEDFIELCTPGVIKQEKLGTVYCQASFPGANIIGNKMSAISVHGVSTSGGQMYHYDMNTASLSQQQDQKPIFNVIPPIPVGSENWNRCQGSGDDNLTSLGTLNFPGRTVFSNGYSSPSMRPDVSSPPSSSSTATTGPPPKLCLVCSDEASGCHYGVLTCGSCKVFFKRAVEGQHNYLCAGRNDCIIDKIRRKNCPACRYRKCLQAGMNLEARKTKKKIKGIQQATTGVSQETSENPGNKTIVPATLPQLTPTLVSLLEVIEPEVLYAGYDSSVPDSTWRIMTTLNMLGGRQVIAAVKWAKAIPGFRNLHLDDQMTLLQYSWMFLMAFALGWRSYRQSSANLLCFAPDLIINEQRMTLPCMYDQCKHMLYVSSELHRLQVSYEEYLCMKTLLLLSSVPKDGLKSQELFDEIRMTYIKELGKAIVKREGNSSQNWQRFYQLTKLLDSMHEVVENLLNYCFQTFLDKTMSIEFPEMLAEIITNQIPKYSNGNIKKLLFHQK
Sequence of Vitamin D3 receptor (Homo sapiens) (P11473 whole entry, looked up): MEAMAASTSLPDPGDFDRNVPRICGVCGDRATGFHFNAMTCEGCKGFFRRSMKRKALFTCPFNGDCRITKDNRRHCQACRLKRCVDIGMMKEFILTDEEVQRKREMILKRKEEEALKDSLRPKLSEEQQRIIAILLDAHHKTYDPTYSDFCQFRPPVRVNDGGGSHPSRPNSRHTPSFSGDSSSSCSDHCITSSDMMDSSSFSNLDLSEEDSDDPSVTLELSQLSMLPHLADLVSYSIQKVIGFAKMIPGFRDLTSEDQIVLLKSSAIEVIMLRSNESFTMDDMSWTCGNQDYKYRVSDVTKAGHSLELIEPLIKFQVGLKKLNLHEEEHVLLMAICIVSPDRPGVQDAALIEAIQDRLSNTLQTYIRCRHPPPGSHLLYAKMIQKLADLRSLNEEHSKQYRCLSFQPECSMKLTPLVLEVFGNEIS
Sequence of Peroxisome proliferator-activated receptor alpha (Homo sapiens) (Q07869 whole entry, looked up): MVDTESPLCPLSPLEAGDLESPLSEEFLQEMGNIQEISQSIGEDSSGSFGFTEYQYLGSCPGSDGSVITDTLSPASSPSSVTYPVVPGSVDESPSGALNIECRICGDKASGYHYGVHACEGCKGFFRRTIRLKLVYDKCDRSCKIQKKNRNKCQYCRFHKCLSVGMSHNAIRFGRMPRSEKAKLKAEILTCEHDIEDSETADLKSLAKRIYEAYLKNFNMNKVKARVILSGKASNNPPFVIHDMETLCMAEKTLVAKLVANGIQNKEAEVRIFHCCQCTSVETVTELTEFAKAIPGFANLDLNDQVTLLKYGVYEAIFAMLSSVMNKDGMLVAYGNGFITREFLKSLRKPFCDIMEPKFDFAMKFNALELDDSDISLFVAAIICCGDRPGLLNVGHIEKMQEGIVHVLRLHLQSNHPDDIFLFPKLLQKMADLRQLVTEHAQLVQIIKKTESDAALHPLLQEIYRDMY
Sequence of Peroxisome proliferator-activated receptor delta (Homo sapiens) (Q03181 whole entry, looked up): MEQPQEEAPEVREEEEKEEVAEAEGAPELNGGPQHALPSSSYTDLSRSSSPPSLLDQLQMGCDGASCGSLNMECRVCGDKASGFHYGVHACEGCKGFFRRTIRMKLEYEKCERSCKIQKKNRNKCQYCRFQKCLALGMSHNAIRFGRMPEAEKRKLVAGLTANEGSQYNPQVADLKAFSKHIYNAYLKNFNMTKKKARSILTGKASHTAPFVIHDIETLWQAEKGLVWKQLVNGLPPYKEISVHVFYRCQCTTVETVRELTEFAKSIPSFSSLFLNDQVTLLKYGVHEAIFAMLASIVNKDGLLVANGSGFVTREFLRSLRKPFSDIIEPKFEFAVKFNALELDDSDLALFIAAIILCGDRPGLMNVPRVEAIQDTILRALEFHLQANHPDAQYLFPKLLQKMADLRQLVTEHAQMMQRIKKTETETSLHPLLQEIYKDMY
Sequence of Retinoic acid receptor RXR-alpha (Homo sapiens) (P19793 whole entry, looked up): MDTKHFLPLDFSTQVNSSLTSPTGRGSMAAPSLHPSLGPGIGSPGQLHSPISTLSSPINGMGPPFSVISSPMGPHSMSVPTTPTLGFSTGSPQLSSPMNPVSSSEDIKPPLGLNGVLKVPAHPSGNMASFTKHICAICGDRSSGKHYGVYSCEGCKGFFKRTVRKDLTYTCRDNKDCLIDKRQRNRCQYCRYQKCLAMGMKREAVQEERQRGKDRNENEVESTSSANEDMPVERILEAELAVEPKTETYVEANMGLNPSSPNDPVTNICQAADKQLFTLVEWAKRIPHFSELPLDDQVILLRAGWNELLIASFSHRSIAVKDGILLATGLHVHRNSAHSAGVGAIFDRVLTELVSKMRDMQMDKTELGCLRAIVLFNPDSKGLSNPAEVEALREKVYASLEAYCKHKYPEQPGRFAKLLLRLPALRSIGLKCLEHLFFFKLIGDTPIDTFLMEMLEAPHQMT
Sequence of Peroxisome proliferator-activated receptor gamma (Homo sapiens) (P37231 whole entry, looked up): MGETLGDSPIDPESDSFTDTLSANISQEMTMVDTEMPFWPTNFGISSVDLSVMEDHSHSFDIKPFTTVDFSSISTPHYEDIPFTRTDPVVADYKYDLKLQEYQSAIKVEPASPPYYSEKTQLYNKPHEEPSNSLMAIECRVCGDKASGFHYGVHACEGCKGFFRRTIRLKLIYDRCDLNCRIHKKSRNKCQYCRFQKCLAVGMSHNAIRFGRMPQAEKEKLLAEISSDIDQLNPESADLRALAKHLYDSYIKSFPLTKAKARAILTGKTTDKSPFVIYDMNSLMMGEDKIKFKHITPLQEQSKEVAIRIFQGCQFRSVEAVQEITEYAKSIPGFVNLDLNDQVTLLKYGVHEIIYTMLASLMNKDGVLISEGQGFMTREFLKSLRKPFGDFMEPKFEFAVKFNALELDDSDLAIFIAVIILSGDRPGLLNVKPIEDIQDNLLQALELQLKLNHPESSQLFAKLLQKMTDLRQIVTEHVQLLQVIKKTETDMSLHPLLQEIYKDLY
Sequence of Nuclear receptor subfamily 1 group I member 2 (Rattus norvegicus) (Q9R1A7 whole entry, looked up): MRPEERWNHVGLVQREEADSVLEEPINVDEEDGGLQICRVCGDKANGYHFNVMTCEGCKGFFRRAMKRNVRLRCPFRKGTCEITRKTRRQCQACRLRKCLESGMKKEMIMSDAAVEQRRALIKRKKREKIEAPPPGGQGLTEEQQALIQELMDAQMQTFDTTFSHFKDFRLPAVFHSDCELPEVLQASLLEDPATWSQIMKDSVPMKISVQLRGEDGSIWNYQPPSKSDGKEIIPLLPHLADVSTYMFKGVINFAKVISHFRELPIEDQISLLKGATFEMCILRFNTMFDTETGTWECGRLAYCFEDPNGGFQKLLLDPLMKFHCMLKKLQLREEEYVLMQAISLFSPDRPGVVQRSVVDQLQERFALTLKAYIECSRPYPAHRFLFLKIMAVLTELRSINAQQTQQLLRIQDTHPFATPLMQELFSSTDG

CN1COCN(Cc2cnc(Cl)s2)/C1=N\[N+](=O)[O-]
inactive: activation [1] -3.49% | Potency [2] | outcome [3] | Potency [5] | Potency [6] | Potency [7] | outcome [8] | Potency [10] | max response [12] 2.74% | activity change % (negative = inhibition) [13] -19.4% | activation [14] -3.46% | activation [15] 0.219% | activation [16] -0.335% | max response [17] -1.32% | Potency [18] | max response [19] -21.4% | max response [20] -0.262% | max response [21] -0.267% | outcome [22]
-72.6%: max response [4]
-27.5%: max response [9]
-4.43%: max response [11]

C#CC(C)(C)NC(=O)c1cc(Cl)cc(Cl)c1
-7.53%: max response [9]
inactive: activation [1] -9.44% | Potency [2] | outcome [3] | Potency [7] | outcome [8] | Potency [10] | Potency [23] | max response [12] -9.81% | activity change % (negative = inhibition) [13] 3.53% | activation [14] -3.76% | activation [15] -1.42% | activation [16] -1.14% | max response [17] 7.64% | Potency [18] | max response [19] 4.89% | max response [20] 5.07%
-11.2%: max response [11]

COP(=S)(OC)Oc1c(Cl)cc(C)cc1Cl
inactive: activation [1] 2.7% | outcome [3] | Potency [5] | Potency [24] | Potency [6] | Potency [7] | outcome [8] | Potency [10] | Potency [23] | max response [12] -12.7% | activity change % (negative = inhibition) [13] 7.32% | activation [14] 7.93% | activation [15] -0.0055% | max response [17] 5.67% | Potency [18] | max response [19] -1.53% | max response [20] -18.5% | Potency [25] | max response [21] 1.76%
-6.8%: max response [11]
0.267%: max response [9]
-4.3%: max response [4]

CC1(C)[C@@H](C=C(Cl)Cl)[C@@H]1C(=O)OCc1cccc(Oc2ccccc2)c1
inactive: activation [1] 0.397% | outcome [3] | outcome [8] | Potency [23]

S=C([S-])NCCNC(=S)[S-].[Mn+2]
active: Potency [18] 61.1 µM
inactive: activation [1] -3.05%

O=C1C(Cl)=C(Cl)C(=O)c2ccccc21
inactive: activation [1] -5.64% | outcome [8] | max response [17] -10.7% | outcome [22]
active: Potency [26] 2.73 µM | Potency [16] 50.1 µM | Potency [25] 50.1 µM
